Rows were chosen to be rich in hits. Some 2.4% of all compounds tested hit in one or more screens of this group.
BRCT inh red = inhibitors of human BRCA1 BRCT-phosphoprotein interaction (red fluorophore); BRCT-phosphopeptide binding, red fluorescence polarization; Potency, µM (highest dose often 76.9 µM), inactives show at the top dose activity change, negative = inhibition, usual class: inhibitors; actives 0.03% (n = 75,000); P38398; further: on the % scale 0 is the no-effect control and ±100 the full control effect
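Fluorescence polarization: 100 nM His-tagged BRCA1 BRCT with 100 nM TAMRA-labelled phospho-BACH1 decapeptide, phosphate buffer pH 7.3 with 150 mM NaCl, DTT, 0.01% Tween 20; 12 min RT. Binding inhibition seen as FP decrease.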
Pol III holo inh = inhibitors of bacterial DNA polymerase III holoenzyme; Potency, µM (doses to about 57.1 µM), for inactives: top-dose activity change, negative = inhibition; reconstituted DNA polymerase III holoenzyme replication, biochemical; actives 0.25% (n = 71,000); further: potency means the concentration at half of the fitted maximal effect; on the % scale 0 is the no-effect control and ±100 the full control effect
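Reconstituted *E. coli* holoenzyme (0.35 nM Pol III, 1 nM beta, 154 nM SSB, 2 nM primase) was preincubated with compound for 15 min at RT. Synthesis on 1.4 nM ssM13Gori ran 35 min, then was stopped with PicoGreen/EDTA and read as dsDNA fluorescence.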
BRCT PPI green = BRCA1 BRCT-phosphoprotein interaction inhibition. P38398. BRCA1 BRCT-phosphopeptide binding, green fluorescence polarization. actives 0.05% (n = 75,000). Potency, µM (highest dose often 76.9 µM), without a hit: at the top dose activity change, negative = inhibition, most hits filed as inhibitors. AID 875;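 further: potency means the concentration at half of the fitted maximal effect; plate controls were peptide without protein for full effect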
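Fluorescence polarization: His-tagged BRCT (~35 kDa BRCA1 C-terminus, 250 nM) bound to 100 nM fluorescein-labeled phosphorylated 10-aa BACH1 peptide, pH 7.3 phosphate buffer with DTT and Tween 20. Compounds incubated 12 min at room temperature; inhibition read as lowered polarization.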
TsaE inh = inhibitors of E. coli YjeE (TsaE). purified YjeE enzyme, qHTS inhibition assay. actives 0.05% (n = 71,000). Potency, µM. P0AF67
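Purified YjeE (10 uM) with BODIPY Texas Red-labeled ADP probe (2 uM); compounds pin-transferred, 15 min at room temperature. Binding inhibition read as decreased fluorescence polarization; ADP titration as control.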
ERK AVP inh = vasopressin-driven ERK pathway inhibition. HEK293-V1b, vasopressin-stimulated pERK AlphaScreen. Potency, µM (titrated, usually from 57.5 µM), without a hit: at the top dose activity, negative = inhibition, actives largely listed as inhibitors. actives 0.99% (n = 72,000). AID 995; further: potency means the concentration at half of the fitted maximal effect; on the % scale 0 is the no-effect control and ±100 the full control effect; nearly all actives have a fitted effect of over 55% in size
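qHTS, compounds titrated on V1b-expressing HEK293 cells. Preincubation 30 min at 37C, vasopressin 25 nM for 5 min, lysis 10 min, bead incubation 5 hr at room temperature.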
ALOX15 inhib = blocks human 15-lipoxygenase activity; P16050; purified 15hLO-1, xylenol orange hydroperoxide absorbance; Potency, µM (doses to about 57.1 µM), without a hit: top-dose activity change, negative = inhibition, actives largely listed as inhibitors; actives 1.4% (n = 74,000); AID 887; further: potency means the concentration at half of the fitted maximal effect; on the % scale 0 is the no-effect control and ±100 the full control effect; nearly all actives have a fitted effect of over 55% in size
Target sequence (P16050 whole entry, looked up): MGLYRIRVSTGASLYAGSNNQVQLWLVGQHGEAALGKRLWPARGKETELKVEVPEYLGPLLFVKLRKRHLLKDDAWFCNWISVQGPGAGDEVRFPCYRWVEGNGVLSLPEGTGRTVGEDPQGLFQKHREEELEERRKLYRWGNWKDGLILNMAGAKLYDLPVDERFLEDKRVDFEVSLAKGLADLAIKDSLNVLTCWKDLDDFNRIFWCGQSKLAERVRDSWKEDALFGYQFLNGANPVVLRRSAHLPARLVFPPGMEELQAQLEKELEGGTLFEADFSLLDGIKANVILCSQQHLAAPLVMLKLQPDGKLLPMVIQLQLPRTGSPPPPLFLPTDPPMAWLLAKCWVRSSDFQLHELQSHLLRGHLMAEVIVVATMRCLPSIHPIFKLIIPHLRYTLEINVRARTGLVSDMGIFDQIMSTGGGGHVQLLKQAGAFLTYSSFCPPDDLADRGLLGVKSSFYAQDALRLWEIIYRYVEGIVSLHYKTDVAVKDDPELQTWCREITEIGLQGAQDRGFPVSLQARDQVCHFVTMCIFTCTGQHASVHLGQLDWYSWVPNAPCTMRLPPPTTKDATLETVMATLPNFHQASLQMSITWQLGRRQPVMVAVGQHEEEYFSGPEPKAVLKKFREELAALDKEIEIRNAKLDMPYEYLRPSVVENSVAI
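Purified human 15hLO-1 (40 nM final) in 25 mM Hepes pH 7.5, 0.01% Triton X-100 was preincubated with compound 15 min at room temperature, then reacted 6 min with 50 uM arachidonic acid; hydroperoxide detected by Fe-XO, 573/405 nm absorbance ratio.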
An asterisk follows results filed as active; i = inactive; ? = inconclusive; . = not tested or not shown; ! = repeats disagree; [ ] = another dose, or the depositor's remark. The call rests on the fitted dose curve; in most records, active means well fitted curve in the direction sought with a large enough effect; inconclusive means small, poorly fitted or top-dose-only effect, or another doubt; inactive means no such curve, though single readings can be large; an effect the other way counts as inactive or inconclusive.

SMILES	BRCT inh red	Pol III holo inh	BRCT PPI green	TsaE inh	ERK AVP inh	ALOX15 inhib
O=C(Nc1ccc(N2CCOCC2)cc1)Nc1ccc2nc(-c3ccco3)c(-c3ccco3)nc2c1	-0.4%	-5.8%	-0.3%	i	-22.7%	3.98µM*
COc1ccccc1N1C(=O)N(C(C)=O)C2C1Nc1ccccc1N2C (centres undefined)	-7.1%	-2.7%	5.9%	i	25.1µM*	?
CC(C)Oc1ccc(C2/C(=C(/O)c3ccc(F)cc3)C(=O)C(=O)N2CCCN(C)C)cc1 (centres undefined)	0.2%	0.5%	-0.4%	i	-5.2%	7.8%
O=C(Nc1cccc(S(=O)(=O)C(F)F)c1)c1ccc(Cl)c(S(=O)(=O)N2CCOCC2)c1	-3.0%	3.8%	-2.5%	i	12.6µM*	-26.1%
CCS(=O)(=O)CCSc1nc2c(cc1C#N)CCCC2	-1.1%	-5.9%	3.9%	i	8.7%	-22.8%
CC(C)(C)c1ccc(O)c(O)c1	1.0%	0.6%	-0.8%	i	-3.3%	3.98µM*
CCCCCC/C=C\CCCCCCCc1cccc(O)c1C(=O)O	-0.1%	.	-2.8%[3.08 µM]	.	-5.8%	1.58µM*
O=C(O)CCc1ccc(-c2ccccc2)n1CC(=O)O	0.9%	-5.0%	0.1%	i	-20.0%	-14.1%
COc1ccc2[nH]cc(CCNc3ccnc(-c4ccc5c(c4)OCO5)n3)c2c1	1.1%	-3.1%	-0.5%	i	31.6µM*	?
CN1CCc2nc(SCCOc3ccccc3)c(C#N)cc2C1	-3.5%	-14.2%	-4.9%	i	3.8%	3.16µM*
COc1ccc(C)cc1-n1nnnc1SCc1cc(=O)n2cc(C)ccc2n1	-0.3%	-1.6%	2.6%	i	-15.4%	-1.9%
N#CC1=C(N)SC(N)=C(C#N)C1c1ccnc2ccccc12	-0.6%	13.4%	110.8%	i	-31.9%	3.98µM*
O=C(CSc1nnc(-c2ccccc2)o1)c1nnc(-c2ccccc2)o1	-0.2%	-0.1%	10.1%	i	-29.3%	20µM*
CC1=C(/C=C/C(C)=C/C=C/C(C)=C/C=C/C=C(C)/C=C/C=C(C)/C=C/C(=O)[C@]2(C)CC(O)CC2(C)C)C(C)(C)CC(O)C1 (some centres undefined)	0.3%	.	-0.3%[3.08 µM]	.	-1.9%	3.16µM*
CCCOc1ccc(C2c3c(oc4ccccc4c3=O)C(=O)N2CCCN2CCOCC2)cc1 (centres undefined)	0.6%	-2.9%	2.1%	i	-20.9%	3.8%
O=C(c1ccc2nc(-c3ccco3)c(-c3ccco3)nc2c1)N1CCN(c2ccccc2)CC1	-17.8%	1.5%	-12.0%	i	?	3.16µM*
Oc1c(Cl)ccc(Cl)c1Cl	-0.1%	-3.6%	-0.5%	i	-2.3%	-2.1%
COc1ccc(-n2cnnc2SCc2ncc(-c3ccccc3)o2)cc1	-2.8%	5.01µM*	3.2%	i	?	10.0%
Cn1c(=O)c(-c2ccccc2)nc2cnc(N3CCOCC3)nc21	-1.1%	-18.1%	3.3%	i	14.6%	-21.7%
CCOC(=O)c1c(OCC)[nH]c2c1cc(O)c1ccccc12	-0.7%	-9.2%	-1.9%	i	25.1µM*	7.94µM*
CC1(C)CC(=O)c2c(noc2-c2ccccc2)C1	-1.7%	-0.6%	-0.4%	i	28.2%	-3.7%
CC(=O)c1ccc2c(c1)Nc1ccccc1S2	-1.5%	-3.8%	2.5%	i	22.4%	?
C=C1C(C(=O)N2CCOCC2)C1C(=O)N1CCOCC1 (centres undefined)	0.5%	-5.6%	-2.8%	i	-5.2%	1.1%
CC1=C(/C=C/C(C)=C/C=C/C(C)=C/C(=O)O)C(C)(C)CCC1	1.1%	.	0.5%	.	8.4%	-7.5%[25.6 µM]
O=C(CCNS(=O)(=O)c1ccc2c(c1)CCC(=O)N2)NCc1ccc2c(c1)OCO2	0.4%	-8.3%	-2.1%	i	3.2%	-3.8%
SMILES	BRCT inh red	Pol III holo inh	BRCT PPI green	TsaE inh	ERK AVP inh	ALOX15 inhib
COCCNc1ncnc2ccc(-c3ccccc3OC)cc12	-4.8%	-2.5%	1.4%	i	-18.1%	13.1%
COc1cc(/C=C/C(=O)CC(=O)/C=C/c2ccc(O)c(OC)c2)ccc1O	2.7%	41.8%	88.7%	i	31.6µM*	?
CCOC(=O)Nc1ccc2c(c1)Nc1ccccc1S2	-0.4%	4.6%	-1.7%	i	11.6%	31.6µM*
CC(C)=CCC/C(C)=C/CO/N=C1/C[C@@H](O)[C@@H](O)[C@@H]2[C@@H]3C(=O)N(C4CCCCC4)C(=O)[C@H]3CC[C@H]12	0.1%[15.4 µM]	.	-1.0%[15.4 µM]	.	24.2%[11.5 µM]	4.4%[11.4 µM]
COc1ccc2[nH]cc(CCNc3cc(-c4ccccc4C)ncn3)c2c1	-1.4%	-2.2%	0.2%	i	-16.1%	?
CCCc1cc(=O)[nH]c(SCC(=O)c2cc(C)n(C(C)COC)c2C)n1 (centres undefined)	-6.9%	-1.9%	-3.9%	i	1.6%	-29.9%
COc1ccc2[nH]cc(CCNc3cc(-c4ccc5c(c4)OCO5)ncn3)c2c1	-2.3%	-8.1%	-4.0%	i	?	12.6µM*
COc1ccc(Cc2nc(-c3ccccc3)no2)cc1	-1.4%	-5.7%	-2.3%	i	7.1%	-5.2%
CCc1ccc(C2CC(c3ccccc3)Nc3nc(N)nn32)cc1 (centres undefined)	2.0%	1.3%	-0.5%	i	1.6%	9.6%
CC(C)Nc1oc(-c2cccc3ccccc23)nc1C#N	1.8%	-1.6%	2.1%	i	-29.2%	3.98µM*
O=C(/C=C\c1ccc(O)c(O)c1)OCCc1ccccc1	-3.6%	-2.0%	-1.3%	i	?	0.794µM*
COc1cc(OC)c(OC)cc1CNCCNC(=O)c1nonc1N	2.7%	7.4%	-1.0%	i	-8.5%	5.1%
CC(C)(C)c1cc(O)c(C(C)(C)C)cc1O	-1.1%	0.0%	-1.8%	i	-17.1%	?
C=CCNc1oc(-c2cccc3ccccc23)nc1C#N	0.0%	1.9%	1.2%	i	?	0.501µM*
CC(=O)c1cccc(NC(=O)Nc2cccs2)c1	-1.5%	.	1.7%	.	.	?
CCn1c(SCC(=O)N2CCCC2)nc2c1c(=O)n(C)c(=O)n2C	-0.1%	1.1%	2.0%	i	20µM*	-1.9%
CCC1=C/C(=C/N(C)c2ccccc2)C(=O)S1	-1.7%	-1.4%	-6.2%	i	15.5%	25.1µM*
COCCNc1ncnc2ccc(-c3ccccc3C(F)(F)F)cc12	1.7%	-3.6%	0.8%	i	?	25.1µM*
Cc1ccc(C2C(C#N)=C(N)SC(N)=C2C#N)c(C)c1	1.8%	5.7%	57.7%	i	18.7%	?
O=S(=O)(c1ccc2nc(-c3ccco3)c(-c3ccco3)nc2c1)N1CCOCC1	-10.1%	?	-4.4%	i	?	2.51µM*

High-throughput results: PubChem BioAssay, National Center for Advancing Translational Sciences (NCATS)
